This passage reports composite z-score and z-score results from PubChem BioAssay.

Activity calls are given as the source filed them.

The test system of assay [1] is Plasmodium falciparum Sir2 (PF13_0152, Sir2A). Kind of assay: Plasmodium falciparum Sir2A binding compounds – biochemical, small-molecule microarray, 635 nm fluorescence, primary screen (AID 1098).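 Also: score merges spot fluorescence intensity with its signal-to-noise ratio.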 The note with it: fluorescence 635 nm, higher = more signal.
Assay [2] can be described thus: probe aDKK1 binding to arrayed compounds – biochemical, biotinylated probe, 635/667 nm fluorescence, primary screen (AID 1099).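 Also: score merges 667nm spot fluorescence with signal to noise across triplicate slides.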 The note with it: small-molecule microarray, higher = more signal.
The nature of assay [3]: probe aCHRDL2 binding to arrayed compounds – biochemical, biotinylated probe, 635/667 nm fluorescence, primary screen (AID 1100). The note with it: small-molecule microarray, higher = more signal.
Assay [4] is described as follows: change in splice reporter luminescence, either direction, cell-based, HEK293, spliceosome inhibition project, primary screen (AID 1101).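 Also: HEK293 cells carrying a splicing-competent luciferase reporter gene; test concentration not given here.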 To be noted: HEK293 splicing luciferase reporter, 24 h, higher = more signal, called active from +8 up or from −8 down.
Assay [5] has as its target Fibroblast growth factor 10 (Homo sapiens) (UniProt O15520). The assay can be described thus: compounds binding fibroblast growth factor 10 – biochemical, small-molecule microarray, 635 nm fluorescence, primary screen (AID 1102). To be noted: FGF10 binding, fluorescence 635 nm, higher = more signal.
Assay [6] has as its system glycogen synthase kinase-3 (GSK3A per assay name; protocol says GSK3B). The assay can be described thus: compounds binding glycogen synthase kinase-3 – biochemical, small-molecule microarray, 635 nm fluorescence, GSK3A, primary screen (AID 1103). Also: the record names both GSK3A and GSK3B. To be noted: fluorescence 635 nm, higher = more signal.
In assay [7] the target is Epidermal growth factor receptor (Homo sapiens) (UniProt P00533). Kind of assay: compounds binding epidermal growth factor receptor – biochemical, small-molecule microarray, 635 nm fluorescence, primary screen (AID 1104).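 Also: score merges 667 nm emission intensity with spot signal to noise over triplicate slides.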 To be noted: EGFR binding, higher = more signal.
Sequence of Epidermal growth factor receptor (Homo sapiens) (P00533 whole entry, looked up): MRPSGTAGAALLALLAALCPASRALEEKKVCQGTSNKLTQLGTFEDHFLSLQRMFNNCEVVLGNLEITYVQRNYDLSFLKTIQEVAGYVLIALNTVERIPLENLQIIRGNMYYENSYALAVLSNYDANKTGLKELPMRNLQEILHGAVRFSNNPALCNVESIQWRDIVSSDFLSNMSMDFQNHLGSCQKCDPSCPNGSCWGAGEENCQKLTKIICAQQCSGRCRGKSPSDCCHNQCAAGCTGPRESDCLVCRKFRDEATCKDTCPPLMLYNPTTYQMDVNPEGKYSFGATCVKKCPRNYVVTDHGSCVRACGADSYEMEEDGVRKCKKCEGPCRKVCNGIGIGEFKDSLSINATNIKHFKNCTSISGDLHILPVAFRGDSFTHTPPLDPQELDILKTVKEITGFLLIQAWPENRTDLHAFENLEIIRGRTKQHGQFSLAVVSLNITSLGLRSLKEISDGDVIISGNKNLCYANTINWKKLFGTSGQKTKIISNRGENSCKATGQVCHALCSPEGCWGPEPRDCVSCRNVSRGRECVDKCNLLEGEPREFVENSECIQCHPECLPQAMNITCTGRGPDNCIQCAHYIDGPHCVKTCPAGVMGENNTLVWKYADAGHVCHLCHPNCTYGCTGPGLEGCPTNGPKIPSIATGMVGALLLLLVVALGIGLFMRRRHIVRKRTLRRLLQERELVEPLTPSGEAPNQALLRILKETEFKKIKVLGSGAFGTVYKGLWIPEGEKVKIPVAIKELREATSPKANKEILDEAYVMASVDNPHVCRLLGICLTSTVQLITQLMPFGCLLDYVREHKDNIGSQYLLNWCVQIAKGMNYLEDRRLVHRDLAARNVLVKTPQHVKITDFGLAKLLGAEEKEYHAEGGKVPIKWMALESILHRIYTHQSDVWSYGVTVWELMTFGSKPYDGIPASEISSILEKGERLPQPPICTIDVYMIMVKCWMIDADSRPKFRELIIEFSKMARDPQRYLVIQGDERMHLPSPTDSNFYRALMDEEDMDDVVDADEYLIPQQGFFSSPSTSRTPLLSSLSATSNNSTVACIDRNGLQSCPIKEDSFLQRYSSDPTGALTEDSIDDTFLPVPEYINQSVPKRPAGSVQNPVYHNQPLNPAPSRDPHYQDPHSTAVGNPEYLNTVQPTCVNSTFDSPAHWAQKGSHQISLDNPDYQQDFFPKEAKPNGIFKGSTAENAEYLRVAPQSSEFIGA
Assay [8] deals with Follistatin-related protein 3 (Homo sapiens) (UniProt O95633). Kind of assay: compounds binding follistatin-related protein 3 – biochemical, small-molecule microarray, 635 nm fluorescence, primary screen (AID 1105).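 Also: score merges emission near 667 nm and signal to noise per printed spot across three slides.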 The note with it: FSTL3 binding, higher = more signal.
Sequence of Follistatin-related protein 3 (Homo sapiens) (O95633 whole entry, looked up): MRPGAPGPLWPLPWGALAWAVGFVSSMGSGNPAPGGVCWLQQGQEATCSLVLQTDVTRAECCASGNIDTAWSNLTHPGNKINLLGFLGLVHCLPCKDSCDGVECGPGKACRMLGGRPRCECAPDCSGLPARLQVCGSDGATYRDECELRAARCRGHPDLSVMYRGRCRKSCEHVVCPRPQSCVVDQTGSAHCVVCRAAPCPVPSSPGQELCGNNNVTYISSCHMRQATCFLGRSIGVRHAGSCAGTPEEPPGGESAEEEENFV
Assay [9] deals with Dickkopf-related protein 1 (Homo sapiens) (UniProt O94907). The assay can be described thus: small molecules binding DKK1 protein – biochemical, small-molecule microarray, 635 nm fluorescence scan, primary screen (AID 1106).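 Also: score merges emission near 667 nm with signal to noise over three replicate slides.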 The note with it: higher = more signal.
Sequence of Dickkopf-related protein 1 (Homo sapiens) (O94907 whole entry, looked up): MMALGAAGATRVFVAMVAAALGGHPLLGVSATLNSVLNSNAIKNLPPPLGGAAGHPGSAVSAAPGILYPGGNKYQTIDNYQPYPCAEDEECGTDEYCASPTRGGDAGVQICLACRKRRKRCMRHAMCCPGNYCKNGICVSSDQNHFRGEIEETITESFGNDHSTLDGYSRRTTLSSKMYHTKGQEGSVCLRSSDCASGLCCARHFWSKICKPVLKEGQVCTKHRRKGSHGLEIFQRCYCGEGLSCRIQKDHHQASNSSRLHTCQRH
The test system of assay [10] is Inhibin beta A chain (activin A). Kind of assay: small molecules binding activin A – biochemical, small-molecule microarray, 635 nm fluorescence scan, primary screen (AID 1107).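 Also: mouse activin A protein probed at 4.33 µg/mL on printed slides; score merges bound-protein fluorescence near 667 nm with spot signal-to-noise.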 The note with it: INHBA, higher = more signal.
The test system of assay [11] is Human papillomavirus type 1a protein E7 (residues 44-93). The assay can be described thus: small molecules binding HPV E7 44-93 – biochemical, small-molecule microarray, residues 44-93, 635 nm fluorescence, primary screen (AID 1108).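 Also: E7 fragment applied at 1 µg/mL in TBST for 1 h at 4 C; score combines spot fluorescence with its signal to noise ratio.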 The note with it: fluorescence 635 nm, higher = more signal.
Assay [12] is described as follows: hepatitis C replication reporter changes, two-sided – Huh7 cells, luciferase reporter, HCV replication inhibitor project, primary screen (AID 1109).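 Also: huh7 hepatoma cells harbouring a luciferase neomycin HCV replicon reporter; luciferase luminescence as measure of HCV replicon replication; test concentration not given here.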 To be noted: Huh7 HCV replicon luciferase reporter, 48 h; higher = more signal. A general note: In a reporter assay the amount or activity of a reporter protein is the signal.
The target of assay [13] is Left-right determination factor 2 (Homo sapiens) (UniProt O00292). Kind of assay: small molecules binding LEFTY2 protein – biochemical, small-molecule microarray, 635 nm fluorescence scan, primary screen (AID 1110). To be noted: higher = more signal.
Sequence of Left-right determination factor 2 (Homo sapiens) (O00292 whole entry, looked up): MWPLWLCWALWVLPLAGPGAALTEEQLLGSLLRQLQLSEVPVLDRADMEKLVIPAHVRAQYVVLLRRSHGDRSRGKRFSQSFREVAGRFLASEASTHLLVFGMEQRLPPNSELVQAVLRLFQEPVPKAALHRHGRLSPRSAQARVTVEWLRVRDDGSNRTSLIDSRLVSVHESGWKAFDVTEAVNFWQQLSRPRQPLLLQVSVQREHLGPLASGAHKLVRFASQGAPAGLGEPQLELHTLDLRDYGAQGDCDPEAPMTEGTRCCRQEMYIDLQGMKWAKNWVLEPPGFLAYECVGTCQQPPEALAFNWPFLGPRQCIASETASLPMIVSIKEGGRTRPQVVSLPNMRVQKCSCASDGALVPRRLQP
Assay [14] has as its target Calmodulin-1 (Homo sapiens) (UniProt P0DP23). Kind of assay: small molecules binding calmodulin-1 with EGTA – biochemical, small-molecule microarray, Cy5-labelled CALM1, profiling panel (AID 1111).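 Also: labelled calmodulin applied in Tris saline Tween buffer holding calcium plus EGTA and DTT.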 To be noted: Cy5-CALM1 binding fluorescence, higher = more signal.
Assay [15] has the same target. The assay can be described thus: small molecules binding Ca-loaded calmodulin-1 – biochemical, small-molecule microarray, Cy5-labelled CALM1, plus calcium, artefact control for SMM control-protein annotation, profiling panel (AID 1112).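 Also: score merges spot fluorescence with signal to noise from triplicate slides.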 The note with it: Cy5-CALM1 binding fluorescence, higher = more signal.
Assay [16] is described as follows: probe aWnt5a binding to arrayed compounds – biochemical, biotinylated probe, 635/667 nm fluorescence, primary screen (AID 1113).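 Also: score merges 667 nm fluorescence intensity with signal-to-noise per printed feature.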 The note with it: small-molecule microarray, higher = more signal.
A short description of assay [17]: probe aShh binding to arrayed compounds – biochemical, biotinylated probe, 635/667 nm fluorescence, primary screen (AID 1114).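 Also: probe is biotin-labelled aShh protein from a stem cell growth factor screen; measures binding of labelled protein to compounds printed on the slide; score merges feature fluorescence at 667 nm with signal-to-noise.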 To be noted: small-molecule microarray, higher = more signal.
Assay [18] can be described thus: probe aNog binding to arrayed compounds – biochemical, biotinylated probe, 635/667 nm fluorescence, primary screen (AID 1115).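 Also: probe is biotinylated aNog protein used at 0.15 µg/mL for 1 h at 4 C; z-score combines 667 nm fluorescence of each spot with its signal to noise.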 To be noted: small-molecule microarray, higher = more signal.
The target in assay [19] is Torsin-1A-interacting protein 1 (Homo sapiens) (UniProt Q5JTV8). The assay can be described thus: compound microarray binding of lysate hLAP1 – cell lysate, small-molecule microarray, COS7 lysate, 635/667 nm fluorescence, primary screen (AID 1116). To be noted: 635 nm fluorescence, higher = more signal.
Sequence of Torsin-1A-interacting protein 1 (Homo sapiens) (Q5JTV8 whole entry, looked up): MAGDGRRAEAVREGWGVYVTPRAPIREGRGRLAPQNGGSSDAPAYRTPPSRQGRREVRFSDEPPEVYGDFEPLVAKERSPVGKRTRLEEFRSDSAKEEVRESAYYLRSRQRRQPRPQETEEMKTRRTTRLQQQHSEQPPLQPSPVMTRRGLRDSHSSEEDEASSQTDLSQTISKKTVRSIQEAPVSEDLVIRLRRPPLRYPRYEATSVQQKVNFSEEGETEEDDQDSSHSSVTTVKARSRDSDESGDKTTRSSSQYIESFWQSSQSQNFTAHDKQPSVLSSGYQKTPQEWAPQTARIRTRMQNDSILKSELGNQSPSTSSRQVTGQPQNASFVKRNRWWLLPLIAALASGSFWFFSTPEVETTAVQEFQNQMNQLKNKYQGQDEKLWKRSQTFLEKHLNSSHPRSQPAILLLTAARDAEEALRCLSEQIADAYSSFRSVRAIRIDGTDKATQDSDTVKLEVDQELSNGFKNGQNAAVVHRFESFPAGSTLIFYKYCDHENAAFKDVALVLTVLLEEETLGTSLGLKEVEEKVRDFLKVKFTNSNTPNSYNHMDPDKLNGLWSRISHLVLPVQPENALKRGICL
Assay [20] has as its target Alpha-bungarotoxin (Bungarus multicinctus) (UniProt P60615). Kind of assay: compounds binding labelled alpha-BTX control protein – biochemical, small-molecule microarray, Alexa647 label, 635/667 nm fluorescence, artefact control for SMM control protein annotation, profiling panel (AID 1117). To be noted: alpha-BTX-A647 binding fluorescence, higher = more signal.

Sequence of Fibroblast growth factor 10 (Homo sapiens) (O15520 whole entry, looked up): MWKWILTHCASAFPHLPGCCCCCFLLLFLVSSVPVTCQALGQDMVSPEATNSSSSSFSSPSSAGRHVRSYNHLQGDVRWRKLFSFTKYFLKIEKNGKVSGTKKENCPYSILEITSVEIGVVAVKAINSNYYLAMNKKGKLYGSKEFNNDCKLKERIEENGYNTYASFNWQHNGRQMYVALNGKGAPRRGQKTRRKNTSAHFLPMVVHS
Sequence of Alpha-bungarotoxin (Bungarus multicinctus) (P60615 whole entry, looked up): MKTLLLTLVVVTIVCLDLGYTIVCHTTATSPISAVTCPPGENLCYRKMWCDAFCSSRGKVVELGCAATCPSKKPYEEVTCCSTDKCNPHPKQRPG

Take `O=C(NC1CC1)[C@@H]1c2ccccc2C(=O)N(Cc2ccccc2Cl)[C@H]1c1ccc(CO)cc1`: the composite z-score in assay [1] stood at 0.814; in [2] it was 0.893; in [3], 1.02; in [5], 0.474; in [6], 1.24; in [7], 0.186. Besides, the composite z-score in assay [8] is 0.654; in [9] it was 0.63; in assay [10] it was 1.17; in assay [11], 0.791; in [13] it was 0.697; in assay [14], 1.08. In addition, the composite z-score in assay [15] is 0.287; in [16], -0.0765; in assay [17], -0.138; in assay [18], 0.233; in assay [19], 1.46; in assay [20], 0.759. For the same molecule, the z-score was -0.544 (inactive) in assay [4] and -2.09 in [12].

Take `CCOC(=O)C[C@H]1[C@H](OC(=O)c2ccc(C(=O)c3ccccc3)cc2)[C@@H](NC(=O)c2ccc3ccccc3c2)c2cc(OCCCO)ccc2N1C(=O)Cc1ccc(OC)cc1`: the composite z-score in assay [1] is 1.14; in assay [2], 0.282; in assay [3], 0.503; in assay [5] it was 0.545; in assay [6] it was 0.158; in assay [7], -0.16. The composite z-score is 0.303 in assay [8]; -0.213 in [9]; 0.856 in assay [10]; 0.86 in assay [11]; -0.0254 in [13]; 1.14 in assay [14]. Also, the composite z-score in [15] is 0.187; in assay [16], -0.0405; in [17], -0.0553; in assay [18] it was 0.177; in assay [19], 0.669; in assay [20] it was 0.729. Further, the z-score in [4] was -0.175 (inactive); in assay [12], -0.989.

Consider `CCN(CC)c1ccc(N2CC=CC34O[C@@H]5C=CCCOC(=O)C5[C@H]3C(=O)N(CCCCCCO)[C@@H]4C2=O)cc1` (stereo not given in full), for which the composite z-score is 1.93 in [1]; -0.0776 in assay [2]; 0.414 in assay [3]; -1.26 in [5]; -0.39 in assay [6]; -0.661 in assay [7]. The composite z-score in assay [8] was -0.879; in assay [9], -0.555; in assay [10] it was 0.816; in assay [11], -0.873; in assay [13], -0.395; in assay [14] it was -0.235. The composite z-score in assay [15] was 0.307; in assay [16], -0.096; in assay [17], -0.26; in [18], -0.229; in assay [19], 1.33; in [20] it was -0.419. In addition, the z-score was -1.98 (inactive) in [4] and 0.234 in [12].

On to `OCCCC1=CC(c2cccs2)N(Cc2cc3c(cc2Br)OCO3)CC1` (stereo not given), for which the composite z-score in [1] was 0.725; in assay [2], -0.16; in assay [3], 0.197; in [5], 0.21; in assay [6] it was -0.0247; in assay [7], -0.275. Also, the composite z-score was -0.0688 in [8]; 0.211 in assay [9]; 1.01 in assay [10]; 0.172 in assay [11]; -0.0241 in assay [13]; 0.0466 in assay [14]. Further, the composite z-score in assay [15] was -0.16; in assay [16] it was -0.137; in assay [17], -0.0011; in assay [18], -0.105; in assay [19], 0.26; in [20], 1.36. Besides, the z-score was -0.252 (inactive) in [4] and -0.807 in [12].

As to `COc1cc2c(cc1O)C(C1CC1)N(Cc1sc3ccccc3c1Cl)CC2` (stereo not given), the composite z-score in assay [1] is 1.25; in assay [2], 0.147; in assay [3] it was 0.652; in assay [5] it was -0.326; in assay [6], 0.135; in assay [7], -0.0122. Besides, the composite z-score in assay [8] is -0.05; in assay [9], -0.467; in assay [10] it was 1.48; in assay [11] it was 1.39; in [13], -0.423; in [14] it was 0.131. The composite z-score was 0.469 in [15]; -0.0977 in assay [16]; 0.0062 in assay [17]; 0.173 in assay [18]; 1.26 in assay [19]; 0.281 in [20]. For the same molecule, the figures for the z-score in [4] and in assay [12] were -1.57 (inactive) and -2.87, respectively.
